Experimental data from PubChem BioAssay (NCATS).
Inconclusive results are not listed. A number with no mark means an inactive call. The call rests on the fitted dose curve; in most records, active means well fitted inhibition curve with a large enough effect; inconclusive means small, poorly fitted or top-dose-only effect; inactive means flat fitted curve, though single readings scatter.

The compounds below were run on Zika virus NS2B-NS3 protease (assay: Primary screen GU AMC qHTS for Zika virus inhibitors (AID 1347154;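 further: 0% = no-inhibitor control and -100% = no-enzyme control; nearly all actives have a fitted effect of over 70% in size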)). Details: Zika NS2B-NS3 unlinked protease, AMC fluorogenic substrate; series mostly up to 54.1 µM; activity change, negative = inhibition: at the top concentration.
In short: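 Fluorogenic AMC-substrate cleavage by noncovalent NS2B-NS3 protease complex (25 nM, pH 8.0 Tris buffer with Tween 20) followed for 15 minutes at room temperature (~20% conversion). Percent inhibition from ex340/em450 signal change, fitted by 4-parameter Hill equation.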

SMILES | activity change, negative = inhibition
CCC(=C(c1ccc(O)cc1)c1ccc(OCCNC)cc1)c1ccccc1 | 8.17%
CNC(=O)c1cc(COc2nnc(Nc3ccc(Cl)cc3)c3ccoc23)ccn1 | 3.19%
CCNC(=O)Nc1ccc(Oc2ncnc(N)c2C=NOC)cc1Cl | 2.63%
CC(C)(F)C[C@H](N[C@@H](c1ccc(-c2ccc(S(C)(=O)=O)cc2)cc1)C(F)(F)F)C(=O)NC1(C#N)CC1 | -0.85%
CC(=O)OCC(=O)[C@@]1(O)CC[C@H]2[C@@H]3CCC4=CC(=O)C=C[C@]4(C)[C@@H]3[C@@H](O)C[C@@]21C | 16.3%
CC(C)c1c(C(=O)Nc2ccccc2)c(-c2ccccc2)c(-c2ccc(F)cc2)n1CC[C@H](O)C[C@@H](O)CC(=O)O | -1.98%
C#CCN(C)CC1=Cc2ccccc2Oc2ccccc21 | -19.8%
OC[C@H]1O[C@@H](O[C@H]2[C@@H](O)[C@@](O)(CO)O[C@@H]2CO)[C@H](O)[C@@H](O)[C@@H]1O | -1.02%
C[C@@H](O)[C@H]1C(=O)N2C(C(=O)OCOC(=O)C(C)(C)C)=C(SC3CN(C4=NCCS4)C3)[C@H](C)[C@H]12 | 1.47%
CC(=O)O[C@]1(C(C)=O)CC[C@H]2[C@@H]3C=C(Cl)C4=CC(=O)[C@@H]5C[C@H]5[C@]4(C)[C@@H]3CC[C@@]21C | -3.07%
O=C1CCCC(=O)C1C(=O)c1ccc(C(F)(F)F)cc1[N+](=O)[O-] | -8.22%
O=c1[nH]c(=O)n([C@H]2C[C@@H](O)[C@@H](CO)O2)cc1C(F)(F)F | -1.08%
N=C1SC(=Cc2ccc(-c3ccc4c(c3)C(=O)NC4=O)o2)C(=O)N1c1ccc(Br)cc1 | -15.3%
COc1ccc(CCN(C)CCCOc2ccc(S(=O)(=O)c3[nH]c4ccccc4c3C(C)C)cc2)cc1OC | 2.04%
COc1c(C)cnc(Cn2cnc3c(Cl)nc(N)nc32)c1C | 7.37%
Cc1ccc(NC(=O)c2ccc(CN3CCN(C)CC3)cc2)cc1Nc1nc(-c2cccnc2)cs1 | 14.2%
CN[C@H]1[C@@H](O[C@@H]2[C@H](O[C@@H]3[C@@H](O)[C@@H](O)[C@@H](N=C(N)N)[C@@H](O)[C@@H]3N=C(N)N)O[C@H](C)[C@@]2(O)C=O)O[C@@H](CO)[C@@H](O)[C@H]1O | 4.66% [at 16.4 µM]
C[C@H](CCC(=O)O)[C@H]1CC[C@H]2[C@H]3[C@@H](CC[C@]12C)[C@@]1(C)CC[C@@H](O)C[C@H]1C[C@@H]3O | -9.77%

SMILES | activity change, negative = inhibition
CC(C)C[C@@H](C(=O)N[C@H](C(=O)OC1CCCC1)c1ccccc1)[C@H](O)C(=O)NO | -15.4%
CC(C)[C@H](O)C(=O)N[C@@H](C)C(=O)N[C@@H]1C(=O)N(C)CCc2ccccc21 | -0.141%
Cc1cc(CS(=O)(=O)c2ccccc2)cc(OCc2ccc(CN3CCC[C@H]3CO)cc2)c1 | 8.76%
O=S(=O)(NCCNCC=Cc1ccc(Br)cc1)c1cccc2cnccc12 | 6.5%
OC[C@H]1O[C@@H](OCCc2ccc(O)cc2)[C@H](O)[C@@H](O)[C@H]1O | 1.2%
O=C(O)C1=CO[C@@H](O[C@@H]2O[C@H](CO)[C@H](O)[C@H](O)[C@H]2O)[C@@H]2C(CO)=CC[C@H]12 | 8.14%
COc1ccc(C=CC(=O)Nc2ccccc2C(=O)O)cc1OC | -16.6%
C[C@H]1[C@H](O)O[C@@H]2O[C@@]3(C)CC[C@@H]4[C@H](C)CC[C@@H]1[C@@]24OO3 | 6.63%
COc1cc(N2CCN(C)CC2)ccc1Nc1nc(N)c(C(=O)c2c(Cl)cccc2Cl)s1 | 1.09%
O=C(O)c1ccc(O)c2ncc(N3CCOCC3)cc12 | -18.1%
C=CCc1cccc(C=NNC(=O)CN2CCN(Cc3ccccc3)CC2)c1O | -6.05%
CC1=C[C@@H]2[C@@H]([C@@H](O)C[C@@]3(C)[C@H]2C[C@@H](C)[C@]3(O)C(=O)CO)[C@@]2(C)Cc3cnn(-c4ccccc4)c3C=C12 | -6.46%
CN1CCC[C@H]1CCO[C@](C)(c1ccccc1)c1ccc(Cl)cc1 | 5.68%
COc1cc(F)c(C(C)C)cc1-c1ccc(C(F)(F)F)cc1CN1C(=O)O[C@H](c2cc(C(F)(F)F)cc(C(F)(F)F)c2)[C@@H]1C | -3.8%
CCNC(=O)CCCC=CC[C@@H]1[C@H](C=CC(O)CCc2ccccc2)[C@@H](O)C[C@@H]1O (stereo partly specified) | 5.67%
CN(C)CCCNC(=O)c1ccc(-c2cc(O)c3ncccc3c2)cc1 | 3.52%
COc1ccc2c(c1)CC[C@H]1[C@@H]2CC[C@]2(C)[C@@H](NCCCCCCN3C(=O)C=CC3=O)CC[C@H]12 | -1.52%
CC[C@H](CC#N)OC(=O)N[C@@H](C)c1cccc(NC(=O)Nc2ccc(-c3cnco3)c(OC)c2)c1 | -4.89%
